# Screening data as filed in PubChem BioAssay.
# The list is not random: actives were taken first. Their share in the collection is about 2.9%.
# FAS-TE inh: inhibitors of human fatty acid synthase thioesterase domain | P49327 | recombinant FAS-TE, OMFH fluorogenic substrate, fluorescence endpoint | inhibition, % at 15 µM | AID 602261 | 360,000 tested, 0.67% active;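 active = compounds whose normalised, plate-corrected inhibition of enzyme fluorescence in the single-dose primary screen is 50% or more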;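 also: 0% = DMSO with enzyme and 100% = substrate without enzyme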
# KLK7 zymogen act: activators of human kallikrein-7 zymogen. purified proKLK7, EDANS-DABCYL substrate fluorescence; 100% is mature enzyme control, 0% vehicle. activation, % at 7 µM. 370,000 tested, 0.9% active. AID 652039;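 active = activation above the mean of all tested compounds plus 3 SD, computed per campaign excluding outliers beyond control limits, cut at about 13% in these data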
# GAA850 FXN act: frataxin GAA850 promoter activation. HEK293 lucGAA850 FXN promoter luciferase reporter, 24 h; percent of 10 µM SAHA response. activation, % at 6 µM. 360,000 tested, 0.56% active;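 active = activation above the average of all compounds screened plus 3 SD, cutoff fixed separately per campaign, cut at about 7.5% in these data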;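 also: 0% = DMSO wells and 100% = 10 µM SAHA wells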
# SMARCA2 act: increases SMARCA2 function in MMTV reporter cells | 370,000 tested, 1% active | activation, % at 9.1 µM | MG213 cells, MMTV-luciferase reporter, dexamethasone, overnight | AID 652017; in the data active = activation above about 7.8%;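 also: 0% = vehicle wells and 100% = reference activator wells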
# SMARCA2 act conf: confirmation of SMARCA2 (BRM) function activators. shares compounds with SMARCA2 act. MG213 cells, MMTV-luciferase with dexamethasone, luminescence, overnight; MG213 cells expressing E1A, Rb sequestered; DMSO wells 0%, reference activator 100%. activation, % at 9.1 µM. 3,500 tested, 30% active. AID 652260;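 active = activation above its plate's cutoff, the mean activation of tested wells plus 3 SD, cut at about 7.9% in these data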
# VP16 Luc act: GAL4-VP16 reporter activation counter-screen; shares compounds with SMARCA2 act; HEK293 GAL4-VP16 pG5luc reporter, luciferase luminescence; scaled: DMSO wells 0%, SAHA wells 100%; activation, % at 9.1 µM; 3,500 tested, 41% active;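 active = activation above the solvent-only control well mean plus 3 SD, averaged across control plates, cut at about 5.2% in these data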
# The depositor's hits bear a star; . = not tested or not shown.
SMILES,FAS-TE inh,KLK7 zymogen act,GAA850 FXN act,SMARCA2 act,SMARCA2 act conf,VP16 Luc act
CCCOc1ccc(-c2c(C(=O)N/N=C(\C)c3ccco3)nnn2-c2nonc2N)cc1,-2.9,0.1,1.3,-2.9,.,.
CCOC1=C2CN(S(=O)(=O)c3ccc(C)cc3)[C@H](c3ccccc3)C[C@@H]2N(S(=O)(=O)c2ccccc2)[C@H](c2ccccc2)C1,28.7,-0.4,.,-3.1,.,.
COc1ccc(C(=O)OCC(=O)Nc2ccc(F)c(F)c2F)cc1OC,-0.6,0.1,-0.2,10.1*,0.9,-0.7
Cc1cccc(NC(=O)c2cccc(S(=O)(=O)N3CCc4ccccc4C3)c2)n1,24.5,0.0,2.1,-3.3,.,.
CC(C)N1CCC(N2CCN(Cc3ccc(-c4ccc(Cl)cc4)o3)CC2CCO)CC1 (stereo unspecified),0.4,-0.8,-1.4,9.9*,7.4,1.2
COc1cccc(N(CC(=O)N2CCN(C)CC2)S(=O)(=O)c2ccccc2)c1,-6.8,-0.4,1.5,8.6*,-2.9,-0.8
CC(NC(=O)CCC1COc2ccccc2O1)c1ccccc1 (stereo unspecified),-4.8,-0.4,-0.3,1.7,.,.
CS(=O)(=O)N1CCCC(C(=O)NCCCN2CCC(Cc3ccccc3)CC2)C1 (stereo unspecified),-10.2,-0.2,-0.3,2.8,.,.
CC1CCCCC1NS(=O)(=O)c1ccc2c(c1)CCC(=O)N2 (stereo unspecified),-1.5,0.1,3.6,-2.1,.,.
CSc1ncccc1C(=O)OCC(=O)NC1CCCC1,-4.0,0.1,1.0,8.6*,-1.4,-0.2
COc1ccc(-c2cc(C(=O)NCc3cccc(Cl)c3)[nH]n2)c(C)c1,9.7,0.0,0.7,-2.9,.,.
C=CCn1c(-c2ccccc2)c[nH]c1=S,-2.1,-0.6,1.8,12.7*,5.0,6.0*
O=C(CCN1C(=O)/C(=C\c2ccccc2)SC1=S)NNC(=O)c1ccncc1,2.3,0.2,-1.3,9.7*,-5.3,0.3
N=c1c2c(-c3ccccc3)c(-c3ccccc3)n(Cc3ccccc3)c2ncn1CCO,-2.5,-0.1,-10.1,8.7*,1.8,-1.7
Cc1ccc(S(=O)(=O)N2CCOCC2)cc1NC(=O)COC(=O)c1ccccc1OCc1c(C)noc1C,-1.6,-0.9,-0.7,-2.3,.,.
CCN1CCN(c2ccc(NC(=O)c3ccc4c(c3)OCCO4)cc2C)CC1,-4.0,0.2,1.8,10.9*,7.1,7.9*
Cc1[nH]ccc2cc3nc4ccccc4c3cc12,-0.2,2.1,4.9,18.0*,75.5*,1.3
COc1cc(C)nc(N2CCCC(C(=O)Nc3cc(Cl)ccc3OC)C2)n1 (stereo unspecified),16.4,-0.2,-0.1,-1.5,.,.
COc1ccc(-c2nc3nc(C)c(Cc4ccccc4)c(=O)n3[nH]2)cc1,-1.6,-0.5,0.3,8.1*,2.6,3.4
CNC(C)C#Cc1ccc2c(=O)c3ccccc3oc2c1 (stereo unspecified),-3.0,-2.8,5.2,9.2*,12.6*,3.8
COC(=O)c1c(C)[nH]c(C(=O)/C=C/c2ccccc2F)c1C,-5.1,0.0,4.6,14.7*,9.1*,9.7*
CC(C)Oc1ccc(CNC(=O)c2ccc3c(c2)N(C)CCS3)cc1,22.8,-21.9,2.9,1.3,.,.
O=C(Nc1ccccn1)c1ccc2c(c1)OCO2,-5.2,-0.1,3.5,3.3,.,.
CC1CN(C(=O)c2ccc(CNS(=O)(=O)c3cccc(C(F)(F)F)c3)cc2)CC(C)O1 (stereo unspecified),-8.2,-0.2,1.3,-2.2,.,.
Cc1ccccc1NC(=O)c1onc2c1CCCC2,-5.2,0.1,5.0,8.2*,6.9,8.1*
SMILES,FAS-TE inh,KLK7 zymogen act,GAA850 FXN act,SMARCA2 act,SMARCA2 act conf,VP16 Luc act
CCCCOc1c(Cl)cc(C(=O)N2CCN(CC(=O)N3CCCC3)CC2)cc1OCC,-5.0,0.2,1.8,-2.4,.,.
COc1cccc(C(=O)OC2CCN(C)CC2)c1,-6.4,0.4,1.1,-3.5,.,.
O=C(COC(=O)Cc1ccc(S(=O)(=O)N2CCOCC2)s1)Nc1ccccc1,-3.1,0.3,-1.3,8.1*,2.2,0.7
Cc1ccc(S(=O)(=O)NC(=O)NC(C)c2ccc(F)cc2)cc1 (stereo unspecified),-4.8,-1.0,0.5,8.0*,-0.3,0.8
COCc1cc(C)nc(SCC[N+](C)(C)CC(=O)c2ccc(Br)cc2)c1C#N,38.3,0.3,-0.3,-0.9,.,.
CCOC(=O)c1c(C(F)(F)F)cc(-c2ccc(F)cc2)nc1C,29.8,0.1,-0.9,2.6,.,.
CSc1ccc(C(=O)C2CCCN(C(=O)CCCn3cncn3)C2)cc1 (stereo unspecified),-11.7,0.1,1.0,-0.8,.,.
Cc1ccc(/C=C/c2nnc(-c3cccc(C)c3)o2)cc1,26.7,-0.8,-1.6,9.3*,1.9,1.3
CCOC(=O)CN1C(=O)S/C(=C\c2ccc(-c3ccc(C(=O)O)c(Cl)c3)o2)C1=O,3.9,0.3,2.0,-2.2,.,.
CC(C)c1ccc(NC(=O)COC(=O)CC2CCCC2)cc1,35.1,0.0,1.5,-2.5,.,.
Cn1c(C(=O)Nc2ccccc2)cc2sccc21,3.5,-0.2,5.5,9.2*,8.7*,7.2*
CC1(C(=O)OCC(=O)NCc2ccc(Cl)cc2)CC1(Cl)Cl (stereo unspecified),5.8,-0.5,0.7,8.6*,-1.9,-0.5
Cc1ccc(O)c(NC(=O)CN(C)S(=O)(=O)c2ccc(Cl)cc2)c1,-1.6,-0.2,6.6,10.9*,0.9,1.2
COC(=O)C1=C(C)N(Cc2ccccc2C(F)(F)F)C(=NCc2cccc(C(F)(F)F)c2)NC1c1ccc(C(F)(F)F)cc1 (stereo unspecified),.,0.3,.,10.2*,-6.6,-0.3
CNC(=O)c1cc2c(ccc3ccccc32)o1,-6.5,0.8,4.5,9.6*,6.6,3.5
COc1ccc(-c2cc(C(F)(F)F)nc(-n3cc(Cl)cn3)n2)cc1,12.8,0.2,-0.2,8.5*,1.6,-0.1
COC(=O)/C=c1/s/c(=C(\C#N)C(=O)NCc2ccco2)n(-c2ccc(C)cc2)c1=O,-20.3,0.6,0.2,2.6,.,.
CC1CCN(c2nc3ccc(C(=O)NCCCN4CCCCC4)cc3s2)CC1,-0.3,0.4,4.5,12.3*,4.1,17.3*
O=C1C2C3CCCC3=C3CCCC3C2C(=O)N1c1cccc(Cl)c1 (stereo unspecified),9.4,0.3,2.6,-2.2,.,.
O=C(Nc1ccc(OC(F)F)c(Cl)c1)c1ccccn1,3.6,-0.4,6.9,12.2*,11.0*,19.4*
Cc1nc(-c2nc(-c3c(C(=O)NNC(=O)c4ccc(Cl)cc4)noc3C)cs2)cs1,14.2,-0.6,1.1,0.4,.,.
O=C(NNCc1ccccc1)c1ccccc1,-7.8,-0.1,3.2,0.7,.,.
Cc1ccc(NC(=O)CNC(=O)c2cccc(C)c2)nc1,-8.7,0.5,-0.8,8.4*,7.2,1.4
O=C(COc1ccccc1Cl)NCCc1ccc2c(c1)OCCO2,-3.4,0.6,3.2,10.8*,4.2,1.0
Cn1c(=O)c2cc(NC(=O)Nc3cccnc3)ccc2n1Cc1ccc(Cl)cc1,-2.8,5.6,-1.3,-5.3,.,.
O=C(NC1CCCCC1)c1ccc([N+](=O)[O-])o1,1.8,.,2.3,.,.,.
CCOC(=O)C(OC(=O)c1sc(=S)n(C)c1C)C(C)=O (stereo unspecified),-1.6,0.1,3.2,-1.6,.,.
O=C(OC(C(=O)c1c[nH]c2ccccc12)c1ccccc1)c1cnccn1 (stereo unspecified),-2.7,0.1,4.4,1.7,.,.
